# Screening data as filed in PubChem BioAssay.
# Shown are actives, neighbours in structure and some others; about 0.45% of the full set was active somewhere.
# NR5A2 inv ag – inverse agonists of human LRH-1 (NR5A2). AID 602396. inhibition, % at 3.6 µM. HEK293T StAR-luciferase reporter, LRH-1 transfected, 24 h. 360,000 tested, 0.13% active. O00482;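 active = inhibition above the mean inhibition of all tested compounds plus 3 SD, cut at about 73% in these data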;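 also: 0% = DMSO wells and 100% = reporter-only cells lacking LRH-1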
# Target sequence (O00482 whole entry, looked up): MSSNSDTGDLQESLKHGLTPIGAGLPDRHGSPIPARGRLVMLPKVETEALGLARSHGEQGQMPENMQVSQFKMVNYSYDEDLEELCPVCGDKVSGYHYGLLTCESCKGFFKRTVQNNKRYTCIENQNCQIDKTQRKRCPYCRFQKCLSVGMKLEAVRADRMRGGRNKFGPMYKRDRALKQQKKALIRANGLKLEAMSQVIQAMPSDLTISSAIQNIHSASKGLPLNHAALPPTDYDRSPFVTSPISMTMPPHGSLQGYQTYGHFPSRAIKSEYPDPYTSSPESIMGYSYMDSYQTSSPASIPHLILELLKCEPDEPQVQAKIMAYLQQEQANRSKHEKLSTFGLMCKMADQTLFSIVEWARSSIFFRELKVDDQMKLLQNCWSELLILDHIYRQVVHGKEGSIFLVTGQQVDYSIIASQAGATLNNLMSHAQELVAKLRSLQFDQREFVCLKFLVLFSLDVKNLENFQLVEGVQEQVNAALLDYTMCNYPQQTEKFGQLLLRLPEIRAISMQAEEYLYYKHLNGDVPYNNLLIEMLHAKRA
# SRC1 inh – inhibits human SRC1 coactivator | HEK293 GAL4-SRC1 luciferase reporter, luminescence | inhibition, % at 3.6 µM | 360,000 tested, 0.12% active | AID 588354;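 active = inhibition above the campaign mean plus 3 SD, with each screening campaign given its own cutoff, cut at about 60% in these data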;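 also: 0% = DMSO treated cells and 100% = gossypol at 36 µM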
# LGR2 inh – Drosophila LGR2 receptor signaling inhibition; inhibition, % at 9.99 µM; HEK293 LGR2, CRE-luciferase, bursicon-stimulated, 4 h; 380,000 tested, 0.35% active;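 active = drop in luminescence signal, shown as inhibition above about 50% in the replicate tests, limit read from the data, passing the limit was not always enough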;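 also: agonist challenge used bursicon conditioned medium at about half maximal strength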
# NCOA2 inhibitor – inhibits human steroid receptor coactivator 2. Q15596. HEK293 GAL4-SRC2 luciferase reporter, luminescence. inhibition, % at 9 µM. 370,000 tested, 0.17% active;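 active = inhibition above the mean inhibition of all tested compounds plus 3 SD, set per campaign, cut at about 52% in these data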;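 also: 0% = DMSO treated cells and 100% = cells given Gossypol at 36 µM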
# SRC3 inh – inhibitors of human steroid receptor coactivator 3 (SRC3) | Q9Y6Q9 | HEK293 GAL4-SRC3 luciferase reporter, luminescence | inhibition, % at 3.6 µM | 360,000 tested, 0.17% active | AID 588352;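 active = inhibition above a per-campaign cutoff, the mean of all compounds plus 3 SD, cut at about 60% in these data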;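 also: 0% = DMSO-treated cells and 100% = gossypol-treated cells at 36 µM; higher means less SRC3-driven luciferase light from the GAL4 reporter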
# Numbers without * were called inactive; . = not tested or not shown.
SMILES,NR5A2 inv ag,SRC1 inh,LGR2 inh,NCOA2 inhibitor,SRC3 inh
C[C@H](O)C#Cc1ccc2c(c1)O[C@H](CN(C)CC1CC1)[C@H](C)CN([C@@H](C)CO)S2(=O)=O,.,.,-1,.,.
CCOC(=O)N1CCN(c2ncnc3c2[nH]c2ccc(OC)cc23)CC1,34,9,.,-12,-4
COc1ccc2nc(NC(=O)c3ccco3)sc2c1,-145,-106,81*,-6,-63
COc1cccc(-c2ccc([C@@H]3[C@H]4CN(C(=O)C5CC5)CC(=O)N4[C@H]3CO)cc2)c1,.,.,5,.,.
CCOC(=O)Nc1ccc2c(c1)C(=NNC(N)=S)c1ccccc1-2,28,-19,83*,-32,-10
Cc1cccc(/C=N/NC(=O)c2ccc3c(c2)OCCO3)c1O,-74,-52,68*,8,-41
CCOc1ccccc1O[C@H](c1ccccc1)[C@H]1CNCCO1,53,70*,3,15,57
Cc1nn(C(C)(C)C)c(C)c1/C=N/OC(=O)Nc1ccc(Cl)cc1,94*,93*,99*,91*,93*
CC1=C(CO)C(=O)OC([C@@H](C)C2CC[C@H]3C4C[C@H]5O[C@]56[C@@H](O)C=CC(=O)[C@]6(C)C4CC[C@]23C)C1 (stereo partly specified),62,14,.,68*,20
C(=N\Nc1nc2ccccc2[nH]1)/c1ccccn1,-75,-14,90*,24,9
COc1ccc2c3c([nH]c2c1)[C@@H](CO)N(C(=O)CN1CCOCC1)CC31CN(C(=O)NC(C)C)C1,.,.,3,.,.
O=C(Nc1ccc([N+](=O)[O-])cc1)c1ccc(Cn2cc([N+](=O)[O-])cn2)cc1,78*,54,1,-26,48
COc1ccc2c3c([nH]c2c1)[C@@H](CO)N(C(=O)CN(C)C)CC31CCN(CC2CCCCC2)CC1,.,.,3,.,.
O=C(Nc1cccc(C(=O)O)c1)Nc1ccccc1Cl,-114,-109,70*,-23,-76
COc1ccc2c3c(n(C)c2c1)[C@H](CO)N(C(=O)Nc1ccccc1F)CC31CCN(C(=O)c2ccccc2)CC1,.,.,9,.,.
COc1cccc(CNC(=O)C[C@H]2C=C[C@@H](NC(=O)C3CCC3)[C@@H](CO)O2)c1,.,.,6,.,.
CO[C@H]1CN(C)C(=O)c2ccc(NC(=O)C3CC3)cc2OC[C@H](C)N(CC2CCOCC2)C[C@@H]1C,.,.,0,.,.
O=c1cc(-c2ccccc2Cl)oc2ccc([N+](=O)[O-])c(O)c12,-9,9,-21,11,3
CO[C@H]1CN(C)C(=O)c2ccc(NC(C)=O)cc2OC[C@H](C)NC[C@@H]1C,.,.,6,.,.
COc1cccc(-c2ccc([C@@H]3[C@@H](CO)N4C(=O)CN(C(=O)CN5CCOCC5)C[C@H]34)cc2)c1,.,.,-14,.,.
C[C@H](CO)N1C[C@H](C)[C@@H](CN(C)C(=O)Nc2ccc(F)cc2)OCc2ccccc2-c2c(n(C)c3ccccc23)C1=O,.,.,27,.,.
C[C@H]1CCCCO[C@H](CN(C)S(=O)(=O)c2ccc(Cl)cc2)[C@@H](C)CN([C@@H](C)CO)C(=O)c2cc(NC(=O)c3ccccc3)ccc2O1,.,.,21,.,.
Cc1nn(C)cc1NC(=O)C[C@H]1CC[C@@H]2[C@@H](COc3ccc(NC(=O)C4CCC4)cc3C(=O)N2C)O1,.,.,-5,.,.
CCCc1nc(SCC(=O)N2CCC(Cc3ccccc3)CC2)c2c(=O)n(C)c(=O)n(C)c2n1,23,-3,17*,-16,22
Cc1ccc2nc(-c3ccccc3)cn2c1,11,28,.,67*,36
SMILES,NR5A2 inv ag,SRC1 inh,LGR2 inh,NCOA2 inhibitor,SRC3 inh
CC(=O)N(C)C1=C(N2CCOCC2)C(=O)c2ccccc2C1=O,100*,85*,.,.,87*
COc1ccc(/C=N/NC(=S)Nc2cccc(C(=O)O)c2)cc1,-133,-92,75*,-38,-67
NC(=S)NN=C1c2cc(OCCN3CCOCC3)ccc2-c2ccc(OCCN3CCOCC3)cc21,75*,73*,104*,34,55
Cc1ccc(S(=O)(=O)N2CCCCC2)cc1NC(=O)c1ccc2c(=O)n3c(nc2c1)CCCCC3,.,.,67*,9,.
COc1ccc2c3c([nH]c2c1)[C@@H](CO)N(C(=O)c1cccnc1)CC31CN(C(=O)NC(C)C)C1,.,.,2,.,.
CN(C)c1ncnc2c1ncn2C1OC(CO)C(O)C1O (stereo unspecified),-23,-5,.,-19,4
COc1cccc2c1-c1c(O)cccc1C2=O,5,3,6,-26,7
C[C@@H]1CCCCO[C@H](CN(C)C(=O)Cc2ccccc2)[C@H](C)CN([C@H](C)CO)C(=O)c2cc(NS(=O)(=O)c3ccccc3)ccc2O1,.,.,4,.,.
